Screening results deposited in PubChem by National Center for Advancing Translational Sciences (NCATS).
The full list was thinned out, with hits kept by preference.
DT40 TDP1 CPT – growth inhibition of DT40 Tdp1-/-;hTDP1 cells with camptothecin (screen for TDP1 inhibitors); actives 12% (n = 420,000); chicken DT40 Tdp1-/-;hTDP1 cells + 20 nM CPT, ATP luminescence, 48 h; Potency, µM (highest dose often 46.2 µM), inactives show at the top dose activity change, negative = growth inhibition, hits mostly inhibitors; further: potency means the concentration at half of the fitted maximal effect; nearly all actives have a fitted effect of over 55% in size
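Chicken DT40 Tdp1-/- cells stably complemented with human TDP1 were seeded at 400 cells/well in medium containing 20 nM camptothecin, exposed to pin-transferred compounds, and grown at 37 °C for at least 48 hr. Viability was read as ATP luminescence.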
HT1080-NT tox – kills 2HG-producing HT-1080-NT fibrosarcoma cells; HT-1080-NT fibrosarcoma viability, CellTiter-Glo ATP luminescence, 48 h; actives 1.6% (n = 360,000); Potency, µM (highest dose often 46.1 µM), for inactives: top-dose activity, negative = less viability, actives largely listed as cytotoxic;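 further: NT is the 2HG producing partner of a matched IDH1 knockdown line; potency means the concentration at half of the fitted maximal effect; 0% = DMSO-treated cells and -100% = media-only wells without cells; nearly all actives have a fitted effect of over 55% in size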
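Compounds were tested in concentration-response format on HT-1080-NT cells for 48 hours at 37 degrees C. Cell viability came from CellTiter-Glo luminescence; curves were classified by r2, response magnitude and activity.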
ALOX12 inh – blocks human arachidonate 12S-lipoxygenase; AID 1671190; purified 12hLO, xylenol orange hydroperoxide absorbance; actives 1.1% (n = 580,000); P18054; Potency, µM (highest dose often 108 µM), for the others: at the highest dose activity change, negative = inhibition, usual class: inhibitors; further: potency means the concentration at half of the fitted maximal effect
Target sequence (P18054 whole entry, looked up): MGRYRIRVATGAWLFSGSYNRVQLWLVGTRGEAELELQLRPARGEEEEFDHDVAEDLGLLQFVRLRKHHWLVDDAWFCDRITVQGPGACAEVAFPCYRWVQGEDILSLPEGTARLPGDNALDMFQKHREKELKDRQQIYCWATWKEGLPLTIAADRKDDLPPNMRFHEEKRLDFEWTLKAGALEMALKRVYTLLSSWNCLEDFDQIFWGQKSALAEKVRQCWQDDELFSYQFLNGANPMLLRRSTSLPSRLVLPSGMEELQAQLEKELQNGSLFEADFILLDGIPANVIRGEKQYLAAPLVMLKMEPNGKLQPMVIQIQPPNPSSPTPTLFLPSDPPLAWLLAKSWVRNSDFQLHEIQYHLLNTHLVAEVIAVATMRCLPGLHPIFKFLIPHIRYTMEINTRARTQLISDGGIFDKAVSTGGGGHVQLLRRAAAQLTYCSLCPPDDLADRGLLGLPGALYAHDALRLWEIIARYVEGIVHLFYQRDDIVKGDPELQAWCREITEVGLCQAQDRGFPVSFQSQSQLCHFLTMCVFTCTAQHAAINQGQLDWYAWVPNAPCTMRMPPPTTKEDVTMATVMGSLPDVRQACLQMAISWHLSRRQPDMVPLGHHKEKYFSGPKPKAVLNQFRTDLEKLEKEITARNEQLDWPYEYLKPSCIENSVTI
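Hydroperoxide product was detected by ferrous iron/xylenol orange as the 573 to 405 nm absorbance ratio. Arachidonic acid at 40 uM (final) was turned over for 30 min at room temperature by 150 nM human 12hLO, pH 7.0 Hepes buffer, after 15 min compound preincubation.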
TDP1 cell noCPT – qHTS for Inhibitors of human tyrosyl-DNA phosphodiesterase 1 (TDP1): qHTS in cells in absence of CPT; Potency, µM (titrated, usually from 46.2 µM), for inactives: at the highest dose activity change, negative = growth inhibition, usual class: inhibitors; DT40 Tdp1-/- hTDP1 cells, no CPT, ATP luminescence, 48 h; AID 686978, 2013; actives 15% (n = 420,000); further: potency means the concentration at half of the fitted maximal effect; nearly all actives have a fitted effect of over 55% in size
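No-CPT arm: Tdp1-/-;hTDP1 DT40 cells (400/well) plus compounds, incubated ≥48 hr at 37 °C. Readout CellTiter-Glo luminescence.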
HT1080 IDH1KD tx – toxicity to HT-1080 IDH1 knockdown cells (counter line) | actives 2% (n = 360,000) | AID 686971 | Potency, µM (titrated, usually from 46.1 µM), without a hit: at the highest dose activity, negative = toxicity, most hits filed as cytotoxic | HT-1080 IDH1 knockdown viability, ATP luminescence, 48 h;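 further: potency means the concentration at half of the fitted maximal effect; 0% = DMSO wells and -100% = cell-free medium wells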
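Cytotoxicity counter-line: IDH1KD HT-1080, 48 h, CellTiter-Glo. Curves classed by r2, magnitude and activity.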
IL1B secr inh – inflammasome signaling inhibition, IL-1 beta readout | AID 743279 | THP-1 LPS/ATP IL-1B secretion, AlphaLISA, 16 h; hits give low values | activity change, % at 57.5 µM | actives 4.7% (n = 360,000); in the data active means activity change below about -50%; inconclusive means mostly about -30% to -49%
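THP-1 cells pretreated 1 hr with compounds (up to 57.5 uM final), then stimulated with LPS (250 ng/mL final) plus ATP (1.25 mM final); secreted IL-1B measured by AlphaLISA after 16 hr, decreased signal indicating inhibition.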
Starred values were filed as active, the others as inactive; ? = inconclusive; / = not tested or not shown; [ ] = dose if it differs, or a comment. Unless noted, the call rests on the fitted dose curve; in most records, active means well fitted curve in the direction sought with a large enough effect; inconclusive means small, poorly fitted or top-dose-only effect, or another doubt; inactive means no such curve, though single readings can be large; an effect the other way counts as inactive or inconclusive. Unless noted, on the % scale 0 is the no-effect control and ±100 the full control effect.

SMILES | DT40 TDP1 CPT | HT1080-NT tox | ALOX12 inh | TDP1 cell noCPT | HT1080 IDH1KD tx | IL1B secr inh
CC(C)N1CCc2c(sc(NC(=O)c3ccc(S(=O)(=O)N(C)C4CCCCC4)cc3)c2C(N)=O)C1 | ? | / | ? | 18µM* | / | /
CC(C)c1noc(-c2cccn3c(CNC(=O)c4ccc(F)c(F)c4)nnc23)n1 | / | / | 20% | / | / | /
O=C(Nc1nc(-c2cc3ccccc3oc2=O)cs1)c1ccccc1 | / | / | 11% | / | / | /
COc1ccc(-c2cn3c(n2)N(C(=O)c2cccs2)CCC3)cc1 | / | / | 34% | / | / | /
COc1cc(S(=O)(=O)n2ccc(C)n2)c(C)cc1C | -16% | -1% | 14% | 9% | 0% | 18
CC(C)CNC(=O)NCCn1c(-c2ccc(F)cc2)nc2ccccc21 | / | / | 10% | / | / | /
CCN(CC)Cc1nc(C2(O)CCN(CCC(C)C)CC2)cs1 | / | / | 24%[176 µM] | / | / | /
COc1ccc(CN2Cc3[nH]nc(-c4ccccc4Oc4ccccc4)c3CC2=O)cc1 | / | / | 4%[176 µM] | / | / | /
O=C(NC(c1ccccc1)c1ccccc1)C(=O)c1c[nH]c2ccccc12 | / | / | -24% | / | / | /
COc1ccc(-c2nc3ccccc3o2)cc1NC(=O)CSc1ccc(Cl)cc1 | ? | 24% | ? | ? | ? | -14
O=C(Nc1nc2c(s1)CCCC2)c1cccs1 | ? | ? | -1% | 21µM* | ? | -8
OCCCn1c(C2CCCN2c2nc(-c3ccc(Cl)cc3)cs2)nc2cc(Cl)c(N3CCCCC3)cc21 (stereo unspecified) | ? | 0% | -8% | ? | 4% | 23
O=C(c1n[nH]c2c1CCC2)N1CCC(c2nccn2Cc2ccccn2)CC1 | / | / | 8% | / | / | /
Cc1ccc2cc3c(NC(=O)c4cccnc4)nn(C)c3nc2c1 | -25% | 6% | -7% | 13µM* | -3%[9.24 µM] | -10
Cc1cccc2nc(CSc3nnc(N4CCCC4)n3-c3cccc(Cl)c3)cn12 | / | / | 2% | / | / | /
Cc1ccc(-c2nnc(Nc3ccc(F)cc3)c3ccccc23)cc1S(=O)(=O)N1CCN(C)CC1 | ? | / | 7% | ? | / | /
CC1CCCC(NC(=O)c2cccc(S(=O)(=O)N3CCOCC3)c2)C1C (stereo unspecified) | ? | 5% | -11% | ? | -1% | -16
COc1ccc(N2N=NN(C(C)C)C2=C(Cl)c2nnnn2-c2ccc(OC)cc2)cc1 | 5.8µM* | -7% | ? | 8.2µM* | ? | /
CC1CCCC(C)N1C(=O)COC(=O)Cc1c[nH]c2ccccc12 (stereo unspecified) | 14% | -5% | -14% | -2% | -6% | 9
CN1CCCCCCN(Cc2ccccc2)[C@H]2CCC[C@H]2C1=O | / | / | 71% | / | / | /
N#CC1=C(N)Oc2c(oc(CO)cc2=O)C1c1ccccc1[N+](=O)[O-] (stereo unspecified) | 21% | 5% | 16µM* | -12% | -1% | /
CN(/N=C/c1ccco1)C1=NS(=O)(=O)c2ccccc21 | -5% | 15% | -2% | 9% | -6% | -19
COc1ccc(C(=O)C=CNNC(=O)c2ccc(Cl)cc2)cc1 | 3.3µM* | -28% | ? | ? | ? | 148
Cc1csc(NC(=O)Cc2nn(C)c(=O)c3ccccc23)n1 | 10µM* | -8% | -20% | 8.2µM* | -11% | -8
CCOC(=O)C(C)C(C)=O (stereo unspecified) | 6.5µM* | ? | / | 6.5µM* | 58µM* | ?
SMILES | DT40 TDP1 CPT | HT1080-NT tox | ALOX12 inh | TDP1 cell noCPT | HT1080 IDH1KD tx | IL1B secr inh
COc1ccc2c(c1)c(C(O)CN1CCN(Cc3ccc4c(c3)OCO4)CC1)c(C)n2C (stereo unspecified) | ? | -27% | -26% | 23µM* | -29% | -15
CC(/C=C(\NC(=O)c1ccccc1)C(=O)N=Nc1c(O)[nH]c2ccc(C)cc12)=C\c1ccccc1 | 8.2µM* | -7% | -11% | 8.2µM* | -1%[9.24 µM] | -8
COc1ccc2c(c1OC)OCC2C (stereo unspecified) | ? | 3% | -17% | 18µM* | 8% | 14
Nc1nc(/C=C/c2cccnc2)nc(-c2ccccc2O)n1 | 2.9µM* | 1% | 5% | 9.2µM* | -13% | -60*
CN(Cc1ccco1)C(=O)[C@@H](Cc1ccccc1)NC(=O)[C@H]1O[C@@H](n2ccc(=O)[nH]c2=O)[C@H](O)[C@@H]1O | / | / | -22% | / | / | /
Cn1c(/C=C/c2ccc(Br)cc2)nc2ccccc2c1=O | ? | 9% | 0% | 18µM* | 1% | -14
COC(=O)Nc1nc(-c2ccccc2)c(C(=O)c2ccccc2)s1 | 0.82µM* | ? | 10% | 0.65µM* | ? | 33
CCOC(=O)C1=CCN(S(=O)(=O)c2ccc(C)cc2)C1c1ccc(C(C)C)cc1 (stereo unspecified) | 18µM* | -26% | -16% | 18µM* | ? | 17
CC(=O)N1CCc2cc(CNC(=O)Nc3ccc(Br)c(C)c3)ccc21 | ? | / | -18% | 3% | / | /
COc1cc(OC)c2c(-c3ccccc3)cc(=O)oc2c1C(CCN1CCN(c2ccccc2)CC1)c1ccc(N(C)C)cc1 (stereo unspecified) | 15µM* | -1% | -7% | 23µM* | 4% | -6
COc1ccccc1C(=O)NNC1=C(C(=O)C(F)(F)F)CCC1 | ? | 3.5µM* | -10% | ? | 2.2µM* | 83
COc1ccc(Cn2c(C3CC3)nc3ccc(NC(=O)c4cccnc4)cc3c2=O)cc1 | 7.3µM* | 10µM* | / | 10µM* | 10µM* | -70*
CCCCCSc1nc2sc3c(c2c(=O)n1-c1ccc(OC)cc1)CCN(C(C)=O)C3 | ? | / | ? | 26µM* | / | /
C=CCCN([C@@H](C)C(=O)OC)S(=O)(=O)c1ccccc1Br | -20% | 12% | 7% | ? | 4% | 34
O=Cc1ccc(OCc2ccc(Cl)cc2Cl)c(Br)c1 | / | / | 1% | / | / | /
COc1cccc(CNC(=O)C2CCN(S(=O)(=O)c3c(C)noc3/C=C/c3cccs3)CC2)c1 | ? | / | -13% | 23µM* | / | /
CCC(OCC(O)CN1CCN(CCN2C(=O)c3cccc4cccc(c34)C2=O)CC1)c1ccccc1 (stereo unspecified) | 10µM* | -13% | ? | 6.5µM* | -23% | -92*
COCCn1c(C)c(C)c(S(=O)(=O)c2ccc(OC)cc2)c1NC(=O)c1ccco1 | / | / | -51% | / | / | /
Cc1csc(N2CCCC2c2nc3cc(Cl)c(N4CCCCC4)cc3n2CCCO)n1 (stereo unspecified) | ? | -3% | 3% | 16µM* | -16% | -16
CN(C)S(=O)(=O)c1ccc2oc(SCC(=O)c3c(N)n(C4CC4)c(=O)[nH]c3=O)nc2c1 | -8% | 10% | 2% | 4.1µM* | 0% | 22
